The nature of assay [1]: qHTS assay to identify small molecule agonists of the sonic hedgehog signaling (Shh) pathway (AID 1259368). Note: nearly all actives have a fitted effect of over 15% in size. Note: potency is the fitted concentration of half-maximal effect. In outline: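 Cells of a mouse NIH/3T3 clone stably expressing luciferase under the Gli1 transcriptional response element are exposed to test chemicals for 24 hr at 37 C. Pathway activation is detected as a rise in luminescence.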
(In qHTS, concentration-response curves come from the screen itself.)

Assay [2] is described as follows: qHTS assay to identify small molecule antagonists of the sonic hedgehog signaling (Shh) pathway (AID 1259369). Note: nearly all actives have a fitted effect of over 45% in size. Note: potency is the fitted concentration of half-maximal effect. The gist of the method: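 Cells are plated and held 4hr at 37 C, compounds (DMSO) are pinned in, conditioned medium is added to stimulate the pathway, and after 24hr luciferase reagent is added for 30min before luminescence is read.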
Assay [3] is described as follows: qHTS assay to identify small molecule agonists of the androgen receptor (AR) signaling pathway in the presence of an antagonist - cell viability counter screen (AID 1259379; active = well fitted curve in the direction sought with a large enough effect in the repeat runs; an effect the other way counts as inactive or inconclusive; note: nearly all actives have a fitted effect of over 25% in size; note: potency is the fitted concentration of half-maximal effect). In outline: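 Cytotoxicity is assessed by CellTiter-Fluor in MDA-kb2 cells carrying an MMTV-driven luciferase reporter. Cells receive 3.0uM nilutamide plus compounds at 15 concentrations and incubate 16 hr at 37C without CO2 before fluorescence reading.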

Assay [4] in a line: qHTS assay to identify small molecule agonists of the estrogen receptor beta (ER-beta) signaling pathway - cell viability counter screen (AID 1259380; active = well fitted curve in the direction sought with a large enough effect in the repeat runs; an effect the other way counts as inactive or inconclusive; note: nearly all actives have a fitted effect of over 30% in size; note: potency is the fitted concentration of half-maximal effect). The gist of the method:
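Cytotoxicity is measured in parallel with the reporter screen: after 16 hr compound exposure at 37C and a 2 hr LiveBLAzer step, CellTiter-Glo is added to the same ER-beta-UAS-bla HEK293T wells and luminescence read after 30 min.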

The target of assay [5] is Androgen receptor (Homo sapiens) (UniProt P10275). The assay can be described thus: qHTS assay to identify small molecule agonists of the androgen receptor (AR) signaling pathway in the presence of an antagonist (AID 1259381). Note: nearly all actives have a fitted effect of over 15% in size. The gist of the method: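 Agonist-mode confirmation screen: human MDA-kb2 cells stably expressing luciferase under an MMTV promoter bearing AR and GR response elements, co-treated with 3.0uM nilutamide (final). Luminescence measured after 16hr compound incubation.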

A short description of assay [6]: qHTS assay to identify small molecule antagonists of the estrogen receptor beta (ER-beta) signaling pathway - cell viability counter screen (AID 1259382; active = well fitted curve in the direction sought with a large enough effect in the repeat runs; an effect the other way counts as inactive or inconclusive; note: series mostly up to about 92 µM; nearly all actives have a fitted effect of over 55% in size). In outline: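 Cytotoxicity counter screen multiplexed with the beta-lactamase antagonist assay: GripTite HEK293T ER-beta-bla cells were treated 16 hr with test chemicals in the presence of 1nM 17-beta-estradiol, and viability was measured by CellTiter-Glo.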

The target of assay [7] is Estrogen receptor (Homo sapiens) (UniProt P03372). As to the kind of experiment: qHTS assay to identify small molecule agonists of the estrogen receptor alpha (ER-alpha) signaling pathway in the presence of an antagonist (AID 1259383). Note: top concentration of the series differs between compounds; nearly all actives have a fitted effect of over 15% in size. In outline: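 Agonist-mode confirmation in the presence of the ER antagonist ICI-182,780 at 10.0nM final. Breast-derived VM7Luc4E2 reporter cells were exposed to compounds for 22hr, and ERE-driven luciferase was quantified by luminescence.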

A short description of assay [8]: qHTS assay to identify small molecule agonists or antagonists of the thyroid stimulating hormone receptor (TSHR) signaling pathway - wild type cell line counter screen (AID 1259384). The gist of the method: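 Wild-type Hek293 cells, 800/well, 18 h at 37C, then compound with Ro20-1724 for 30 min RT. cAMP by HTRF (cAMP-d2/anti-cAMP cryptate), 1 h RT, fluorescence read. 15 concentrations, triplicates.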

In assay [9] the target is Estrogen receptor beta (Homo sapiens) (UniProt Q92731). The assay can be described thus: qHTS assay to identify small molecule agonists of the estrogen receptor beta (ER-beta) signaling pathway (AID 1259377; active = well fitted activation curve with a large enough effect in the signal ratio in the repeat runs, not every such curve was filed as active; the % refers to the signal ratio). The gist of the method:
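In HEK293T cells bearing a UAS-beta-lactamase reporter under ER-beta control, DMSO-delivered compounds were incubated for 16 hr at 37C. Activity was detected as fluorescence 2 hours after LiveBLAzer B/G FRET substrate addition.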

Assay [10] has the same target. As to the kind of experiment: qHTS assay to identify small molecule antagonists of the estrogen receptor beta (ER-beta) signaling pathway (AID 1259378; active = well fitted inhibition curve with a large enough effect in the signal ratio in the repeat runs, not every such curve was filed as active; the % refers to the signal ratio). The gist of the method: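 ER-beta-UAS-bla HEK293T cells in 2% charcoal-stripped FBS medium treated with compound plus 1nM final 17-beta-estradiol for 16 hr at 37C. Beta-lactamase reporter read by FRET substrate fluorescence after 2 hours at room temperature.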

Where “and” joins values, the source holds several entries; their conditions need not be identical. Equal entries are not always repeated. Results filed as inconclusive are left out. A structure can be active in one record and inactive in another. Calls of active or inactive are those of the source. Unless noted, calls come from the whole dose curve.

Sequence of Estrogen receptor beta (Homo sapiens) (Q92731 whole entry, looked up): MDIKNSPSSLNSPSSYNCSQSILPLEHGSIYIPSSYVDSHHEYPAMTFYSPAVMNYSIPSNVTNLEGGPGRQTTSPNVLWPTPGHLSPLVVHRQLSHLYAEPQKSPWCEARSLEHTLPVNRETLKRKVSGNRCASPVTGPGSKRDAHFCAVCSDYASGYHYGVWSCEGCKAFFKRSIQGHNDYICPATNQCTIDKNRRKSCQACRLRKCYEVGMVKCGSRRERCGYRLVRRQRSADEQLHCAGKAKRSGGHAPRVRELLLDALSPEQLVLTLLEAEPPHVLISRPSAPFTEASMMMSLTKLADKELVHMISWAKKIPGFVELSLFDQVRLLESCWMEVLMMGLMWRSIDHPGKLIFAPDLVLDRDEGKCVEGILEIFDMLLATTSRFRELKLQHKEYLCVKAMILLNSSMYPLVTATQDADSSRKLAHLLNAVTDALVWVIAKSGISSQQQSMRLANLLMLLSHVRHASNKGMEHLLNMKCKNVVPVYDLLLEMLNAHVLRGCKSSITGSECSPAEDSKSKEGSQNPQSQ
Sequence of Estrogen receptor (Homo sapiens) (P03372 whole entry, looked up): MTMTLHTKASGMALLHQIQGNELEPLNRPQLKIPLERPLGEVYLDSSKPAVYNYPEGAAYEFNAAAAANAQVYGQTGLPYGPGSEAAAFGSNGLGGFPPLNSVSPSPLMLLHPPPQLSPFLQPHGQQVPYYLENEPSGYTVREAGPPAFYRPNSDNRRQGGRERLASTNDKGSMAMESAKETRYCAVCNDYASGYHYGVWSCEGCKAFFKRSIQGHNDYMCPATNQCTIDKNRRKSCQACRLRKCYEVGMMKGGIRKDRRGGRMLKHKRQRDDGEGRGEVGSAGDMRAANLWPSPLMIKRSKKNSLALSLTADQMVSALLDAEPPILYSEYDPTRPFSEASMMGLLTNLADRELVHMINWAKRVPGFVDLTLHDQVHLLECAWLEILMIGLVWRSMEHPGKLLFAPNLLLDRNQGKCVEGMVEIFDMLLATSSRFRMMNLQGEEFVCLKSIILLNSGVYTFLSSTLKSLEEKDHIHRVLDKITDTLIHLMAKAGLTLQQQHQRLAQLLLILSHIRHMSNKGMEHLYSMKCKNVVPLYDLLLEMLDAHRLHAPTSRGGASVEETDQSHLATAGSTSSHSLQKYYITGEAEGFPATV
Sequence of Androgen receptor (Homo sapiens) (P10275 whole entry, looked up): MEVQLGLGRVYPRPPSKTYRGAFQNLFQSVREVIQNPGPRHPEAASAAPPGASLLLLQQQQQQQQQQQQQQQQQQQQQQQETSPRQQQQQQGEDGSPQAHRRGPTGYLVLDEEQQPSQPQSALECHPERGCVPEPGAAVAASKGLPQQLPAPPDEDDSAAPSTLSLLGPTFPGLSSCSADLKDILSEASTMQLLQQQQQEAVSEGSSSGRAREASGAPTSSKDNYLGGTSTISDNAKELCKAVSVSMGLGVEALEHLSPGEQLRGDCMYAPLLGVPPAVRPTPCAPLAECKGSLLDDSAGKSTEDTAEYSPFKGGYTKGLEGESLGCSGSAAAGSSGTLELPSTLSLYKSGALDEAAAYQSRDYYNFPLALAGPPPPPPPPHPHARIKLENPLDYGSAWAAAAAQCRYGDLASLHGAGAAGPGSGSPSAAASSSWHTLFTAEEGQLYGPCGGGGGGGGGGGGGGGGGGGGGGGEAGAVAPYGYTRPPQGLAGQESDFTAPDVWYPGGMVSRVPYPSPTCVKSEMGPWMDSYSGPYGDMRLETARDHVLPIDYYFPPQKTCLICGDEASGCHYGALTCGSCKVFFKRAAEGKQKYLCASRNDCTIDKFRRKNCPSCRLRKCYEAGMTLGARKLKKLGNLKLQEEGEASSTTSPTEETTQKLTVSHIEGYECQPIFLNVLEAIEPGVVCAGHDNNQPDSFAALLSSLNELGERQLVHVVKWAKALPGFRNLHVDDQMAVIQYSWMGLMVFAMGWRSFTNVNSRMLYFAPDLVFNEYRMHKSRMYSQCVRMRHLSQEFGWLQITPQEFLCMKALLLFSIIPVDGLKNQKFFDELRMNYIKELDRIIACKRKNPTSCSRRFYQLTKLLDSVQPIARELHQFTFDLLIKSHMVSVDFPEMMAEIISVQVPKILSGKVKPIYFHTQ

With `CCCCCCCCCCOC(=O)c1ccccc1C(=O)OCCCCCCCCCC`, the Potency entry in assay [1], in assay [2], in [3], in assay [4], in assay [5] and in assay [6] was “inactive” each time. Moreover, the Potency result in assay [7] was “inactive”.

Regarding `O=C(CCl)c1ccc(Cl)cc1Cl`, the Potency entry in assay [1], in assay [5] and in assay [7] was “inactive” in each case. Further, the Potency in assay [2] is 5.96 µM (active); in [3], “inactive and 29.8 µM (active)”; in [4], 38.4 µM (active) and 18.8 µM (active). Moreover, the call in assay [8] was inactive.

Consider `COCCOCCO`, for which the Potency entry in assay [1], in assay [6] and in assay [7] was “inactive” in each case. Besides, the Potency in assay [2] was 27.3 µM (active). Moreover, the result in assay [8] was inactive.

With `COP(=S)(Oc1cc(Cl)c(Br)cc1Cl)c1ccccc1` (configuration not stated), the Potency entry in assay [1], in assay [2], in [5], in assay [6] and in [7] was “inactive” each time.

Consider `II`, for which the Potency entry in assay [1], in assay [2], in assay [3], in [5] and in assay [7] was “inactive” in each case.

`O=C1C(Cl)C(CCl)CN1c1cccc(C(F)(F)F)c1` (configuration not stated): the Potency result in [1], in assay [9], in [10], in [3], in assay [5] and in assay [6] was “inactive” in each case. Moreover, in [8], the result was inactive.

Take `[CH3][Sn]([CH3])([Cl])[Cl]`: the Potency was 7.82 µM (active) and 24.3 µM (active) in assay [1]; 2.43 µM (active) in assay [2]. Moreover, the Potency entry in assay [4] and in [6] was “inactive” each time.

Regarding `COC(=O)c1cncn1C(C)c1ccccc1` (configuration not stated), the Potency result in assay [1], in assay [2], in assay [4], in assay [6] and in [7] was “inactive” each time. Besides, in [8], the outcome was inactive.

`CN(N=O)c1ccc([N+](=O)[O-])cc1`: the Potency result in [1], in assay [2], in assay [4], in [6] and in [7] was “inactive” throughout.

For `CC(C)O.CC(C)O.OCCN(CCO)CCO.OCCN(CCO)CCO.[Ti]`, the Potency result in [1], in assay [2], in [4] and in assay [6] was “inactive” throughout. The result in assay [8] was inactive.

As for `O=C(CBr)c1ccccc1`, the Potency entry in [1], in assay [3], in [4], in assay [6] and in assay [7] was “inactive” throughout. Further, the Potency in assay [2] was 34.6 µM (active). The outcome in [8] was inactive.

Take `CCCC(=O)Cl`: the Potency entry in [1], in assay [2], in assay [4], in assay [6] and in [7] was “inactive” each time. The result in assay [8] was inactive.

As to `CN1[C@@H]2CC[C@H]1CC(OC(=O)c1cc(Cl)cc(Cl)c1)C2` (some centres not stated), the Potency entry in [1], in [9], in assay [10], in [3], in assay [6] and in [7] was “inactive” in each case. Moreover, in [4], the Potency was 26.6 µM (active). Also, the outcome in assay [8] was inactive.

Regarding `CCn1cc[n+](C)c1`, the Potency result in [1], in [4] and in assay [6] was “inactive” in each case. Further, the Potency result in [2] was “inactive and 19.3 µM (active) and 38.8 µM (active)”.

As to `CC1(C)CCC(Cc2ccc(Cl)cc2)C1(O)Cn1cncn1` (configuration not stated), the Potency entry in assay [1] and in assay [7] was “inactive” in each case. Moreover, the Potency in [2] is 27.3 µM (active). In addition, the compound was classed as inactive in assay [8].

For the compound `C=COC(C)=O`, the Potency entry in [1], in assay [2], in [3], in assay [4] and in assay [6] was “inactive” in each case. Moreover, the compound was classed as inactive in assay [8].

Turning to `N#CCc1ccccc1`, the Potency entry in assay [1], in assay [9], in [10], in assay [3], in assay [4] and in assay [6] was “inactive” each time. For the same compound, in [7], the Potency result was “inactive”. In addition, the outcome in [8] was inactive.

As to `CC(Cl)Cl`, the Potency result in assay [1], in assay [9], in [10], in [3], in [4] and in assay [6] was “inactive” in each case. Besides, the Potency entry in [7] was “inactive”. Further, the result in assay [8] was inactive.

For the compound `COP(=O)(OC)O/C(=C/Cl)c1cc(Cl)c(Cl)cc1Cl`, the Potency entry in [1], in assay [5], in [6] and in [7] was “inactive” each time. Further, the Potency in assay [2] was 57.5 µM (active).

`N#Cc1cc(I)c(O)c(I)c1`: the Potency entry in assay [1], in assay [4], in assay [5] and in [6] was “inactive” throughout. In addition, the Potency in assay [2] was 24.3 µM (active). Moreover, the compound was called inactive in assay [8].

As to `C/C=C/C=O`, the Potency result in assay [1], in [2] and in assay [6] was “inactive” each time.

`O=C=Nc1ccc(Cl)cc1`: the Potency result in assay [1], in assay [9], in [10], in [3] and in [7] was “inactive” in each case. The Potency in assay [4] was 2.43 µM (active).

For `CC(=O)NC1CCSC1=O` (configuration not stated), the Potency entry in [1], in assay [2], in assay [4], in assay [5], in assay [6] and in assay [7] was “inactive” in each case.

Regarding `O=C(OC1CCCCC1)c1ccccc1C(=O)OC1CCCCC1`, the Potency result in assay [1], in assay [3] and in assay [7] was “inactive” in each case. Besides, in assay [2], the Potency is 51.2 µM (active).

The record behind these values is PubChem BioAssay (Tox21).
